Laboratory results taken from PubChem BioAssay (EPA / NIEHS).
Where “and” joins values, the source holds several entries; their conditions need not be identical. Equal entries are not always repeated. Inconclusive results are not listed. Calls of active or inactive are those of the source. Rule for the calls, unless noted: active = hit-call score of the fitted dose curve at least 0.9, where 1 is the maximum; inactive = score below 0.9.

Columns and labels:
[1] = tested on: Thyroperoxidase (TPO), gene 54314; assay: CCTE_Simmons_AUR_rTPO: CCTE's Amplex UltraRed Assay for Thyroperoxidase (TPO) Inhibition, Simmons Lab (AID 2283662; active = hit-call score of the fitted dose curve at least 0.9, where 1 is the maximum;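 for AC50: potency for loss of signal meaning inhibition of peroxidase activity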)
Outline: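 Cell-free peroxidase activity assay using rat thyroid gland microsomes with excess H2O2 (300 uM) and 25 uM Amplex UltraRed. Compounds tested from 5 nM to 87.5 uM; fluorescence measured after 30 min at 37C, analysed relative to DMSO baseline.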

[2] = read-out: Secreted IgG (sIgG), gene 3500; assay: BSK_BT_sIgG: BioMAP Diversity Plus: BT Assay for Secreted IgG (sIgG) Biomarker Activity (AID 2284226); details: primary human B cells with PBMC
Outline: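 Human B cell/PBMC co-culture; compound exposure 24 h; sIgG by ELISA; gain-of-signal fit vs DMSO baseline.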

[3] = read-out: Tumor necrosis factor (Homo sapiens) (UniProt P01375); assay: BSK_BT_xTNFa: BioMAP Diversity Plus: BT Assay for Tumor necrosis factor alpha (TNF-alpha) Biomarker Activity (AID 2284230); details: primary human B cells with PBMC
Outline: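 Compounds were added to a B cell plus PBMC co-culture, and after 24 h secreted TNF-alpha was quantified with Luminex xMAP technology, with responses fitted upward from the DMSO control.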

[4] = read-out: Vascular cell adhesion molecule 1 (VCAM1), VCAM1 (gene 7412); assay: BSK_MyoF_VCAM1: BioMAP Diversity Plus: MyoF Assay for Vascular cell adhesion molecule 1 (VCAM1) Biomarker Activity (AID 2284231); details: primary human lung fibroblasts
Outline: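 Primary human lung fibroblasts (BioMAP MyoF system) dosed with chemical, VCAM-1 measured by ELISA 24 hours later. Fitted in the positive direction against DMSO; parallel SRB staining assessed cytotoxicity.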

[5] = read-out: Collagen I, COL1A1 (gene 1277); assay: BSK_MyoF_CollagenI: BioMAP Diversity Plus: MyoF Assay for Collagen I Biomarker Activity (AID 2284238); details: primary human lung fibroblasts
Outline: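 Primary human lung fibroblasts (MyoF system) treated 24 h; Collagen I quantified by ELISA and fitted in positive direction against DMSO. Parallel SRB total-protein staining assessed overt cytotoxicity.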

[6] = read-out: Actin alpha 1 (ACTA1), ACTA1 (gene 58); assay: BSK_MyoF_ACTA1: BioMAP Diversity Plus: MyoF Assay for Actin alpha 1 (ACTA1) Biomarker Activity (AID 2284244); details: primary human lung fibroblasts
Outline: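 ELISA read-out of a-SMA in primary human lung fibroblast cultures, 24 h post-dosing. Activity scored in the positive direction versus DMSO baseline.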

[7] = read-out: Interleukin 2 (IL2), IL2 (gene 3558); assay: BSK_BT_xIL2: BioMAP Diversity Plus: BT Assay for Interleukin 2 (IL2) Biomarker Activity (AID 2284245); details: primary human B cells with PBMC
Outline: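 Readout: supernatant IL-2 via Luminex xMAP after 24 h chemical dosing of a B cell/PBMC primary human co-culture. DMSO serves as negative control and baseline; increases in signal were fitted.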

[8] = read-out: Basic fibroblast growth factor (bFGF), FGF2 (gene 2247); assay: BSK_MyoF_bFGF: BioMAP Diversity Plus: MyoF Assay for Basic fibroblast growth factor (bFGF) Biomarker Activity (AID 2284246); details: primary human lung fibroblasts
Outline: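 Primary human lung fibroblast culture, 24 h compound exposure; ELISA read-out of bFGF. Positive-direction fit vs DMSO baseline. Cytotoxicity: SRB stain (0.1% SRB, 10% TCA fixation, 560 nm) in parallel wells.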

[9] = read-out: Plasminogen activator inhibitor-1 (PAI1), SERPINE1 (gene 5054); assay: BSK_MyoF_PAI1: BioMAP Diversity Plus: MyoF Assay for Plasminogen activator inhibitor-1 (PAI1) Biomarker Activity (AID 2284256); details: primary human lung fibroblasts
Outline: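 Primary human lung fibroblasts treated with chemical for 24 h; PAI-1 levels quantified by ELISA relative to DMSO. Cytotoxicity was assessed in parallel cultures by SRB total-protein staining (0.1% SRB after 10% TCA fixation, 560 nm).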

[10] = read-out: Interleukin-8 (IL8), CXCL8 (gene 3576); assay: BSK_MyoF_IL8: BioMAP Diversity Plus: MyoF Assay for Interleukin-8 (IL8) Biomarker Activity (AID 2284261); details: primary human lung fibroblasts
Outline: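 Human lung fibroblast (MyoF system) cultures dosed for 24 h, then IL-8 measured by ELISA. Response taken relative to DMSO; parallel SRB total-protein staining for cytotoxicity.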

Decorin, DCN (gene 1634) = assay: BSK_MyoF_Decorin: BioMAP Diversity Plus: MyoF Assay for Decorin Biomarker Activity (AID 2284265); details: primary human lung fibroblasts
Outline: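 Human lung fibroblast cultures were dosed for 24 h, and decorin was then measured by ELISA. Parallel cultures were stained with sulforhodamine B for total protein as a cytotoxicity check. Gain of signal was fitted relative to DMSO.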

[11] = BSK_MyoF_SRB: Viability Assessment in the BioMAP Diversity Plus: MyoF Assay (AID 2284267); details: primary human lung fibroblasts;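 note: total protein by SRB absorbance in parallel cultures as cytotoxicity measure; cells assessed 24 h after compound addition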
Outline: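 Lung fibroblast cultures, 24 h post-dose; fix 10% TCA, stain 0.1% SRB, read 560 nm. Signal = total protein as cytotoxicity measure; fitted relative to DMSO negative control.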

[12] = target: human Retinoic Acid Receptor gamma (RARg), RARG (gene 5916) (UniProt P13631); assay: ATG_RARg_TRANS: Attagene TRANS-FACTORIAL HepG2 Assay for human Retinoic Acid Receptor gamma (RARg) (AID 2283009; active = hit-call score of the fitted dose curve at least 0.9, where 1 is the maximum)
Outline: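 Readout: reporter transcript levels via RT-PCR, 6-FAM primer-extension labelling, HpaI digestion and capillary electrophoresis. Cells: HepG2 carrying transfected RARg-GAL4 chimera plus UAS reporter set. Dosing 24 h; DMSO negative control.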

[13] = target: Nuclear receptor subfamily 1 group I member 2 (Homo sapiens) (UniProt O75469); assay: NVS_NR_hPXR: NovaScreen (NVS) Nuclear Receptor Binding Assay for human Pregnane X Receptor (PXR) (AID 2283365; active = hit-call score of the fitted dose curve at least 0.9, where 1 is the maximum;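 note: a drop in FRET signal versus DMSO baseline means the compound binds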)
Outline: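 Cell-free TR-FRET binding assay with extracted human PXR protein, read 2 h after dosing. Primary screen run in duplicate at 25 uM, actives followed in concentration series; loss of signal fitted against DMSO baseline.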

[14] = target: Androgen receptor (Homo sapiens) (UniProt P10275); assay: ATG_AR_TRANS: Attagene TRANS-FACTORIAL HepG2 Assay for human Androgen Receptor (AR) (AID 2282973; active = hit-call score of the fitted dose curve at least 0.9, where 1 is the maximum); details: HepG2 Attagene TRANS-FACTORIAL AR reporter transcription
Outline: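 HepG2 cells transiently transfected with AR-Gal4 chimera and GAL4-UAS reporter units; chemical exposure 24 h. Reporter mRNA quantified by RT-PCR with fluorescent labelling and capillary electrophoresis; gain-of-signal fitted against DMSO.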

[15] = target: human Retinoic Acid Receptor beta (RARb), RARB (gene 5915) (UniProt P10826); assay: ATG_RARb_TRANS: Attagene TRANS-FACTORIAL HepG2 Assay for human Retinoic Acid Receptor beta (AID 2283004; active = hit-call score of the fitted dose curve at least 0.9, where 1 is the maximum)
Outline: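 HepG2 cells were transiently transfected with GAL4-UAS reporter units that report activity of exogenous chimeric NR-Gal4 proteins, then exposed to compound for 24 h. Reporter mRNA was quantified by RT-PCR with capillary electrophoresis fluorescence, as gain of signal over DMSO.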

[16] = target: Retinoic acid receptor alpha (Homo sapiens) (UniProt P10276); assay: ATG_RARa_TRANS: Attagene TRANS-FACTORIAL HepG2 Assay for human Retinoic Acid Receptor alpha (RARa) (AID 2283005; active = hit-call score of the fitted dose curve at least 0.9, where 1 is the maximum)
Outline: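 Reporter transcripts, measured by RT-PCR with fluorescent labeling and capillary electrophoresis after 24 h dosing, reflect activity of an exogenous human RARa–GAL4 fusion in transiently transfected HepG2. Fitted for increase relative to DMSO.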

[17] = target: human Peripheral-type Benzodiazepine Receptor (PBR), TSPO (gene 706) (UniProt P30536); assay: NVS_MP_hPBR: NovaScreen (NVS) Membrane Protein Assay for human Peripheral-type Benzodiazepine Receptor (PBR) (AID 2283331; active = hit-call score of the fitted dose curve at least 0.9, where 1 is the maximum;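 note: hits reduce radioligand binding relative to DMSO baseline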)
Outline: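 Cell-free binding to human colonic membrane preparations measured by filter-based scintillation counting after 1 h. Compounds first run at 25 uM in duplicate, then concentration series for actives; signal loss against DMSO baseline.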

[18] = CEETOX_H295R_MTT_cell_viability: Viability Assessment in the CeeTox HT-H295R MTT Assay (AID 2283718);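 for AC50: curve fitted both ways so AC50 may mark viability loss or gain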
Outline: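 MTT reduction (0.5 mg/ml, 4 h at 37 C; absorbance at 570 and 650 nm) gave viability as background-corrected percent change versus controls. H295R cells had 48 h forskolin (10 uM) prestimulation, then 48 h chemical exposure at 0.1% DMSO.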

[19] = target: Estrogen receptor (Homo sapiens) (UniProt P03372); assay: ATG_ERa_TRANS: Attagene TRANS-FACTORIAL HepG2 Assay for human Estrogen Receptor alpha (ERa) (AID 2282970; active = hit-call score of the fitted dose curve at least 0.9, where 1 is the maximum); details: HepG2 Attagene TRANS ERa GAL4 reporter, mRNA
Outline: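 Gal4-fusion ERa transactivation, measured as reporter transcript level in transiently transfected HepG2 cells. Exposure 24 h; RT-PCR plus capillary electrophoresis with fluorescence detection.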

Measured: AC50

Tumor necrosis factor (Homo sapiens), sequence (P01375 whole entry, looked up): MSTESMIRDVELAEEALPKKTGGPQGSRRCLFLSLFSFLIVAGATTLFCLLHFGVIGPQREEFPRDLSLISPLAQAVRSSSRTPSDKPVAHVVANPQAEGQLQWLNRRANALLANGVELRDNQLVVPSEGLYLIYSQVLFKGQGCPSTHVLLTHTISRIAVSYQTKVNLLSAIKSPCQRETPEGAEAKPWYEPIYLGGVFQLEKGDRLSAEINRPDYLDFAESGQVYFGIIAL
human Retinoic Acid Receptor gamma (RARg), RARG (gene 5916), sequence (P13631 whole entry, looked up, the tested form may be a part): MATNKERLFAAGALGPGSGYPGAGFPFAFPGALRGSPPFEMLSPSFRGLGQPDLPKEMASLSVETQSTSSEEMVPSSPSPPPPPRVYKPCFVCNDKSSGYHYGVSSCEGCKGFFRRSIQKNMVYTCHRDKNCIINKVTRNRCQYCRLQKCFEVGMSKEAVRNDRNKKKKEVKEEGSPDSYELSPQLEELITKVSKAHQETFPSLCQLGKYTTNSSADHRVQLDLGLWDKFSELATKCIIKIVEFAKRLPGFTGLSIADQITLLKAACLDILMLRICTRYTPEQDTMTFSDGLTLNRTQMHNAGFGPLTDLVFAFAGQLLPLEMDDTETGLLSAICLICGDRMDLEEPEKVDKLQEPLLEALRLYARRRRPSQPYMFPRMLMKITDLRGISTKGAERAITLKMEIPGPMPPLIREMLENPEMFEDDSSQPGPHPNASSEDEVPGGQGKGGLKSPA
Retinoic acid receptor alpha (Homo sapiens), sequence (P10276 whole entry, looked up, the tested form may be a part): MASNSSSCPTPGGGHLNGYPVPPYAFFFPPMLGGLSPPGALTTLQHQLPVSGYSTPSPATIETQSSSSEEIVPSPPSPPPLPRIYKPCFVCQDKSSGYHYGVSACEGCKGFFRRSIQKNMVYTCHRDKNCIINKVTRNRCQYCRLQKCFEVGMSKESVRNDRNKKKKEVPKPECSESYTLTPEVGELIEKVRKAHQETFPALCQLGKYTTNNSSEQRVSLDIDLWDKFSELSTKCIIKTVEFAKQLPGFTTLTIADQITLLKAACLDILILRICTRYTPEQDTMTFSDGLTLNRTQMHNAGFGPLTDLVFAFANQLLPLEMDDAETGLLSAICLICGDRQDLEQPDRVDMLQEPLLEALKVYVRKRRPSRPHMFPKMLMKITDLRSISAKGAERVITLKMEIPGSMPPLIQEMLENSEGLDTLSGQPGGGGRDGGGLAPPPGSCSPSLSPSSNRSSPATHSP
human Peripheral-type Benzodiazepine Receptor (PBR), TSPO (gene 706), sequence (P30536 whole entry, looked up): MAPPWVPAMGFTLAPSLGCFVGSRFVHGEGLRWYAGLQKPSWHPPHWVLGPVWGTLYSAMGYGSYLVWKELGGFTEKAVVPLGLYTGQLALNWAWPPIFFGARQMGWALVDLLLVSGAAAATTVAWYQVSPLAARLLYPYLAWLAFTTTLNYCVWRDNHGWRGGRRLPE
Androgen receptor (Homo sapiens), sequence (P10275 whole entry, looked up, the tested form may be a part): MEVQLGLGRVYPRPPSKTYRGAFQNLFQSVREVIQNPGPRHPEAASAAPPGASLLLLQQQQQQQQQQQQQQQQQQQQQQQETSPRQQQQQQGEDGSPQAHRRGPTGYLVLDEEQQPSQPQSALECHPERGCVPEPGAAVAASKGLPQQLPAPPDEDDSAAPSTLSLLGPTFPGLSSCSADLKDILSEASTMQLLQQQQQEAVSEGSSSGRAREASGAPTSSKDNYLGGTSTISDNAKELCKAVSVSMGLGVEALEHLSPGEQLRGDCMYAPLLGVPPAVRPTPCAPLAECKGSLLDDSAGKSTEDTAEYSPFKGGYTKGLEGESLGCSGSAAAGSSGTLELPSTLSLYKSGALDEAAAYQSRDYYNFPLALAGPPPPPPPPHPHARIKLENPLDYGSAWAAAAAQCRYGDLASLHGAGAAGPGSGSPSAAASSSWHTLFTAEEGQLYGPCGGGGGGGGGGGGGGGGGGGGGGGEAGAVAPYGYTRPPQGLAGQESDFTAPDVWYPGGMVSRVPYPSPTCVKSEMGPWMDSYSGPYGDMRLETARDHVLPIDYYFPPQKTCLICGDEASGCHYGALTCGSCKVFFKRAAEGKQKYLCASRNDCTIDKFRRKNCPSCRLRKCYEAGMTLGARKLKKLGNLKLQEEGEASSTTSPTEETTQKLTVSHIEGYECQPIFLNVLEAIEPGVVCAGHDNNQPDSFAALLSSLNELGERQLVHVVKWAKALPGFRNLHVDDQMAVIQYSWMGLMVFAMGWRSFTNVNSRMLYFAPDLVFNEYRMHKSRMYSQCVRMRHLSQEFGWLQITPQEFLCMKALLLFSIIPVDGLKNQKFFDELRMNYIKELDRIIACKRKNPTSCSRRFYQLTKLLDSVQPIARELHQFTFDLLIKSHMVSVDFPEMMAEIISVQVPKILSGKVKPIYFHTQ
Nuclear receptor subfamily 1 group I member 2 (Homo sapiens), sequence (O75469 whole entry, looked up): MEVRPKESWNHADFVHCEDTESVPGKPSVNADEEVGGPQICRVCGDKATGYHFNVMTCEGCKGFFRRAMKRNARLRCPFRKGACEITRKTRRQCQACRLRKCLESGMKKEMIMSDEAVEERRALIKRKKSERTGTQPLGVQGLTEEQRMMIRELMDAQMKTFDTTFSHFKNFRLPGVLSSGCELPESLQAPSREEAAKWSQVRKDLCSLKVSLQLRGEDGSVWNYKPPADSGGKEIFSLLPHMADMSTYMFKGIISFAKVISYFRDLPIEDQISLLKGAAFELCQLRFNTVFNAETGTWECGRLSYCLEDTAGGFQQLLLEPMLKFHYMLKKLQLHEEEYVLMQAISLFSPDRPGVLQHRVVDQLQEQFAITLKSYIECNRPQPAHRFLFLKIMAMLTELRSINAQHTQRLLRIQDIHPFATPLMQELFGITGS
human Retinoic Acid Receptor beta (RARb), RARB (gene 5915), sequence (P10826 whole entry, looked up, the tested form may be a part): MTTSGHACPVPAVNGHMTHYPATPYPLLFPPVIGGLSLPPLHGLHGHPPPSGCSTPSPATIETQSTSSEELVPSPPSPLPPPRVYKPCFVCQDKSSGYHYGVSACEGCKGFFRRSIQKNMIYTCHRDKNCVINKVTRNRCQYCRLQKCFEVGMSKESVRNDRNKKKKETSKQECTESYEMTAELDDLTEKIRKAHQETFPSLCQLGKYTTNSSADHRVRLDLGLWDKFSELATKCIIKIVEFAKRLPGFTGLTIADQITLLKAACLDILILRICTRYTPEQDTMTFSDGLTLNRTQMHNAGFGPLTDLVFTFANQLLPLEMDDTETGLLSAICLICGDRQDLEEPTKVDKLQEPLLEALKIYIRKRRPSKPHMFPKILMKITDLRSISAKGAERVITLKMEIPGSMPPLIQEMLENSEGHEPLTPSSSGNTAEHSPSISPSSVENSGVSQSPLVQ
Estrogen receptor (Homo sapiens), sequence (P03372 whole entry, looked up, the tested form may be a part): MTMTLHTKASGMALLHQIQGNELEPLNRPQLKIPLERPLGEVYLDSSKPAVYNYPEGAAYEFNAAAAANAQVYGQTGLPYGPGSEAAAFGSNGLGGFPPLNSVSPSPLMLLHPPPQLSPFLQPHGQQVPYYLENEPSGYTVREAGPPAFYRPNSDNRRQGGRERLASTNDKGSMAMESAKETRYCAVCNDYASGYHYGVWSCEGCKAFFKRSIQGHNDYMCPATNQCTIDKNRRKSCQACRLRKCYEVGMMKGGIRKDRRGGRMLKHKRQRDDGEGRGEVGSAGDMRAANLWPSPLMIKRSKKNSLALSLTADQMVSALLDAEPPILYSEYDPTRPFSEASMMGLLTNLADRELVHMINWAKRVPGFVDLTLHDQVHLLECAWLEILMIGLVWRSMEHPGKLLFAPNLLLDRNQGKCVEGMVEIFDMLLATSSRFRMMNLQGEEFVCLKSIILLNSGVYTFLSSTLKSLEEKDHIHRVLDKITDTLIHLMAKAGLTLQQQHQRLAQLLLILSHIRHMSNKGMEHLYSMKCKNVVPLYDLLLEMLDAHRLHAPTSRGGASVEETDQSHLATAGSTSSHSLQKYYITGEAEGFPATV

C=CC(=O)OCC(CC)CCCC (stereo not given)
active: Decorin, DCN (gene 1634) 0.016 µM
not listed: [12] | [13] | [14] | [15] | [16] | [17] | [18] | [19]
inactive: all other assays above

O=[N+]([O-])O
inactive: [12]

[CH3][Sn]([CH3])([Cl])[Cl]
inactive: [13]

Nc1c(Cl)c(Cl)c(Cl)c(Cl)c1Cl
inactive: [14] | [15] | [16] | [12]

CCC(=O)c1ccc(Cl)cc1
inactive: [13]

CN(C)N
inactive: [14]

O=c1[nH]c(Cl)c(Cl)cc1Cl
not listed: [1] | [12] | [13] | [15] | [16] | [17] | [18] | [19]
inactive: all other assays above

CN(C)C(=O)C(c1ccccc1)c1ccccc1
inactive: [13]

CCc1cccc(C)c1N(C(=O)CCl)[C@@H](C)COC
inactive: [15]
active: [17] 2.89 µM | [13] 5.91 µM

CCOP(=O)(OCC)OCC
inactive: [15] | [16] | [12]

Cc1ccc(OP(=O)(Oc2ccc(C)cc2)Oc2ccc(C)cc2)cc1 (tested in a mixture with another compound)
inactive: [18] | [3] | [4] | [8] | [9] | Decorin, DCN (gene 1634) | [11]
active: [17] 1.12 µM and 1.76 µM | [2] 13.5 µM | [5] 32.6 µM | [6] 26.4 µM | [7] 20 µM | [10] 10.2 µM

CC(C)C#N
inactive: [16] | [12]

CN1C(=O)CCS(=O)(=O)C1c1ccc(Cl)cc1 (stereo not given)
inactive: [15] | [12]

CC1CCCC1.[C-]#[O+].[C-]#[O+].[C-]#[O+].[Mn]
active: [1] 26.4 µM
inactive: [15] | [12]

Oc1cc(Cl)ccc1Cl
active: [9] 0.245 µM
not listed: [1] | [13] | [14] | [16] | [17] | [19]
inactive: all other assays above

CCOC(=O)NC(=S)Nc1ccccc1NC(=S)NC(=O)OCC
active: [13] 6.55 µM | [1] 16 µM
inactive: [15]

CCC(Br)(CC)C(=O)NC(N)=O
inactive: [15]

Nc1ccc(-c2ccc(N)c(N)c2)cc1N
active: [2] 15.4 µM | [4] 20 µM | [6] 20 µM
inactive: [16] | [3] | [5] | [7] | [8] | [9] | [10] | Decorin, DCN (gene 1634) | [11]

O=C(CCl)c1ccccc1
active: [1] 43.8 µM
inactive: [15] | [16] | [12]

CC(C)(O)C#N
active: [1] 36.7 µM
inactive: [15] | [16] | [12]

O=S(=O)(c1ccccc1)c1ccccc1
active: [17] 10.1 µM
not listed: [1] | [13] | [14] | [15] | [18] | [19]
inactive: all other assays above

Nc1ccccc1C(=O)OCCc1ccccc1
inactive: [15] | [16]

CC[N+](=O)[O-]
inactive: [15]

S=c1[nH]c2ccccc2[nH]1
active: [1] 0.0688 µM

CCOP(=O)(OCC)Oc1ccc([N+](=O)[O-])cc1
inactive: [17] | [18]

O=C(NC(=O)c1c(F)cccc1F)Nc1ccc(Oc2ccc(C(F)(F)F)cc2Cl)cc1F
inactive: [15] | [16] | [12] | [13] | [18]

COC(C)(C)CCC[C@H](C)C/C=C/C(C)=C/C(=O)OC(C)C
active: [17] 25 µM | [2] 13.4 µM | [3] 32.5 µM | [4] 27.1 µM | [6] 30.9 µM | [7] 28.4 µM
inactive: [5] | [8] | [9] | [10] | Decorin, DCN (gene 1634) | [11]

C[C@]12CC[C@H](O)C[C@H]1CC[C@@H]1[C@@H]2C[C@@H](O)[C@]2(C)[C@@H](C3=CC(=O)OC3)CC[C@]12O
inactive: [14]
active: [18] 2.57 µM

N#CCNCC#N
inactive: [19]

CC(Cc1ccc(C(C)(C)C)cc1)CN1C[C@@H](C)O[C@@H](C)C1 (stereo not given in full)
active: [18] 65.8 µM

CC(C)CCCCCCCOC(=O)c1ccccc1C(=O)OCCCCCCCC(C)C
inactive: [2] | [3] | [4] | [5] | [6] | [7] | [8] | [9] | [10] | Decorin, DCN (gene 1634) | [11]

Cc1ccc(C)c2ccccc12
inactive: [13]
